# In PubChem BioAssay AID493192 (National Center for Advancing Translational Sciences (NCATS), 2011):
# Inconclusive results are not listed. A call without a number means that no potency is given here. Activity calls are given as the source filed them. Calls follow the shape of the dose curve; as a rule, active = well fitted activation curve with a large enough effect; inconclusive = small, poorly fitted or top-dose-only effect; inactive = no such curve, though single readings can be large or run the other way.
# Assay: qHTS Assay for Identifying a Potential Treatment of Ataxia-Telangiectasia: Hit Validation;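 also: phospho-KAP1 level by AlphaLISA as a proxy for ATM-like kinase activity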
# Details: Ataxia-telangiectasia cell-based hit validation qHTS, in ATM-null A-T patient fibroblasts; series mostly up to 76.9 µM
# Summary of the method: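 hTERT-immortalized A-T patient fibroblasts (F2112) were dosed at up to 76.7 uM final for 60 min at 37C. After a further 30 min incubation, cells were lysed, and phospho-KAP1 was detected by AlphaLISA after 6 hr at 25C.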
# Potency is read from the fitted curve at half-maximal effect.
row,Structure (SMILES),Potency
1,Cn1c(=O)oc2cc(S(=O)(=O)N3CCc4ccccc43)ccc21,inactive
2,CCNC(=S)N(CCc1c(C)[nH]c2ccccc12)Cc1cccnc1,inactive
3,COC(=O)c1ccc2[nH]c3cccc(/C(=C/c4ccccc4)c4ccccc4)c3c2c1,inactive
4,C=C(C)n1c(=O)n(Cc2ccccc2C)c2ccccc21,inactive
5,CCOC(=O)c1c(CSc2ccsc2)n(C)c2cc(Br)c(O)c(CN(C)C)c12,46.3 µM (active)
6,CCC[C@H]1CCCC/C=C\CCCC(=O)OCCN1C(=O)OC(C)(C)C,inactive
7,CNC(=O)Cc1csc2ccc(C)cc12,inactive
8,CC(C)(CN1CCN(c2ccccc2)CC1)NS(=O)(=O)c1ccccc1,inactive
9,CN(Cc1ccccc1)C(=O)c1cccc(N2C(=O)C3CC=CCC3C2=O)c1 (configuration not stated),inactive
10,COc1cccc(CNC(=O)C(CC(C)C)NC(=O)c2ccccc2C)c1 (configuration not stated),inactive
11,O=C(NCCCN1CCOCC1)c1ccc2c(c1)N(Cc1cccc(F)c1)C(=O)c1ccccc1S2,7.33 µM (active)
12,Cc1ccc(C(=O)Nc2sc3c(c2C(=O)O)CCCCC3)o1,inactive
13,CCOC(=O)N1CCC(NC(=O)C2CCN(S(=O)(=O)c3cccc4cccnc34)CC2)CC1,inactive
14,COc1ccc(-c2nn(C)c(=O)[nH]2)cc1,inactive
15,COc1ccc(NS(=O)(=O)c2ccc(N3CC(O)=C(c4ccccc4)C3=N)cc2)cc1,inactive
16,CCn1nc(C)c(/C=N/NC(=O)Cn2cncn2)c1C,inactive
17,Cc1ccc(OC(=O)c2cc(C)nn2C(C)(C)C)cc1,inactive
18,COc1ccc(CNC(=O)COc2cccnc2[N+](=O)[O-])cc1OC,inactive
19,Cc1ccc2c(c1)C(=O)CC(O)(C(F)(F)F)O2 (configuration not stated),inactive

row,Structure (SMILES),Potency
1,O=C(Nc1ccccc1Oc1ccccc1)c1cccs1,41.2 µM (active)
2,CCN1CCN(c2oc(COc3ccc(Cl)cc3)nc2C#N)CC1,inactive
3,COC1=C(N)C(=O)c2nc(-c3nc(C(=O)O)c(C)c(-c4ccc(OC)c(OC)c4O)c3N)ccc2C1=O,inactive
4,CCn1c2ccccc2c2c3ncc4cccn4c3ccc21,46.3 µM (active)
5,C=CCOC(=O)C1=C[C@H](c2coc3ccccc3c2=O)C[C@H](OCc2ccc(CO)cc2)O1,inactive
6,CCOc1cccc(C(=O)Nc2ccccc2N2CCN(C(=O)C(C)C)CC2)c1,inactive
7,CCC(C)Nc1nc(N)c([N+](=O)[O-])c(NCCO)n1 (configuration not stated),inactive
8,CC1CCCC(C)N1CCCNC(=O)Cn1ncc2c3ccccc3n(C)c2c1=O (configuration not stated),23.2 µM (active)
9,Cc1ccc(C)c(-c2csc(Nc3ncccn3)n2)c1,inactive
10,CC1=C/C(=C\C=C(C#N)C#N)N(C)c2ccccc21,inactive
11,CCS(=O)(=O)c1ccc(C(=O)Nc2ccccc2)c(Cl)c1Cl,29.2 µM (active)
12,CCOC(=O)N1CCN(c2nc(N(c3ccccc3)c3ccccc3)nc(-n3ccnc3)n2)CC1,inactive
13,Cn1cc(/C=N/NC(N)=S)c2ccccc21,inactive
14,O=C(O)CCCC(=O)N1N=C(c2ccccc2)CC1c1cccs1 (configuration not stated),inactive
15,O=C(c1cccc(F)c1)N1CCCC(C(=O)N2CCCCCC2)C1 (configuration not stated),29.2 µM (active)
16,COc1ccc(C(=O)/C=C/C(=O)N(CC(=O)NC2CCCCC2)Cc2ccccc2)c(O)c1,14.6 µM (active)
17,Cc1ccc(C)c(-n2c(SCC(=O)NC(C(=O)O)C(C)C)nnc2-c2cccc(Cl)c2)c1 (configuration not stated),36.8 µM (active)
18,CCC12CN(C(=O)c3ccc([N+](=O)[O-])cc3)CC(CC)(CN(C(=O)c3ccc([N+](=O)[O-])cc3)C1)C2=O,inactive
